Laboratory results taken from PubChem BioAssay (NCATS).
Results filed as inconclusive are left out. Where a call stands in place of a potency, no number is given. Values without a mark were called inactive. Activity calls are given as the source filed them. Calls follow the shape of the dose curve; as a rule, active = well fitted curve in the direction sought with a large enough effect; inconclusive = small, poorly fitted or top-dose-only effect, or another doubt; inactive = no such curve, though single readings can be large; an effect the other way counts as inactive or inconclusive. Peptide text beside a SMILES is read from it.

What was measured:
[1] = target: Cellular tumor antigen p53 (Homo sapiens) (UniProt P04637); assay: Primary qHTS for small molecule compounds that upregulate eGFP-tagged delta133p53alpha (in N-terminal) cells. (AID 2060322); settings: NCI-H358 eGFP-delta133p53alpha fluorescence, 24 h; activation: stronger effect = higher value; also: nearly all actives have a fitted effect of over 75% in size; also: potency is read from the fitted curve at half-maximal effect; as to activation: series mostly up to about 56 µM
How it was run: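 NCI-H358 cells pre-induced 24 h with 10 ng/ml doxycycline to express N-terminal eGFP-delta133p53alpha, then dosed 24 h at 37C without doxycycline; fixed, Hoechst-stained, GFP intensity by laser scanning cytometry, normalized to DMSO (0%) and 57.5 uM 5-azacytidine (100%).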

[2] = target: Aldehyde dehydrogenase, mitochondrial (Homo sapiens) (UniProt P05091); assay: qHTS for Inhibitors of the Aldehyde Dehydrogenase Family (ALDH2) Primary screen (AID 2061308); also: nearly all actives have a fitted effect of over 55% in size
[3] = target: Retinaldehyde dehydrogenase 3 (Homo sapiens) (UniProt P47895); assay: qHTS for Inhibitors of the Aldehyde Dehydrogenase Family (ALDH1A3) Primary screen (AID 2061315)

Cellular tumor antigen p53 (Homo sapiens), sequence (P04637 whole entry, looked up): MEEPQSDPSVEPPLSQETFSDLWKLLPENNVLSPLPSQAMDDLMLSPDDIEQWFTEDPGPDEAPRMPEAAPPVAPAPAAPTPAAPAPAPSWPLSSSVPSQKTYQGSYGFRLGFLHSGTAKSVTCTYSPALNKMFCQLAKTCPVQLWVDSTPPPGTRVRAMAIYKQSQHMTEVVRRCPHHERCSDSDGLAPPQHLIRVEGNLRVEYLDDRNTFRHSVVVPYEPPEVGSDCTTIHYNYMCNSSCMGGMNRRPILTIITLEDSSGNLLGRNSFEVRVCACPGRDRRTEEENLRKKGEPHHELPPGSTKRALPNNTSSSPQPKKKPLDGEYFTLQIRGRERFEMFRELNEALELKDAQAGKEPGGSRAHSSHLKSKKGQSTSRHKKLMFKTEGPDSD

Row | Structure (SMILES) | activation [1] | Potency [2] | Potency [3] | Potency [1] | activity change, negative = inhibition [2] | activity change, negative = inhibition [3]
1 | CC1(C)CCC2(C(=O)O)C(O)CC3(C)C(=CCC4C5(C)CCC(OC6OC(CO)C(O)C(O)C6OC6OC(CO)C(O)C(O)C6OC6OCC(O)(CO)C6O)C(C)(C)C5CCC43C)C2C1 (centres undefined) | -18.3% | inactive | inactive |  |  | 
2 | COc1ccc(C(OC2OC(CO)C(O)C(O)C2O)C(C)O)cc1 (centres undefined) | 9.82% | inactive | inactive |  |  | 
3 | CC(O)C1CCC2C3CCC4CC(OC5OC(C(=O)O)C(O)C(O)C5O)CCC4(C)C3CCC12C (centres undefined) | -17% | inactive | inactive |  |  | 
4 | COC(=O)C1(C)CCCC2(C)c3ccc(C(C)C)cc3C(O)C(O)C12 (centres undefined) | -14.3% | inactive | inactive |  |  | 
5 | CC(C)C1NC(=O)CNC(=O)C2CCCN2C(=O)C(Cc2c[nH]c3ccccc23)NC(=O)CNC(=O)C(Cc2ccc(O)cc2)NC(=O)CNC1=O (centres undefined) (cyclo(GVGYGWP); configuration not given here) | -6.25% | inactive | inactive |  |  | 
6 | C=C(C(=O)O)[C@H]1C[C@]2(C)[C@@H](O)CC[C@]23O[C@H]1C[C@@H]3C | 18.8% | inactive | inactive |  |  | 
7 | C[C@H]1CCN2C[C@]34C[C@@]5(C(=O)Nc6c5ccc5c6OC=CC(C)(C)O5)C(C)(C)C3C[C@]12C(=O)N4C (some centres undefined) | 5.34% | inactive | inactive |  |  | 
8 | CC(CC12CCCN1C(=O)C1CCCN1C2=O)OC(N)=O (centres undefined) | -18.3% | inactive | inactive |  |  | 
9 | C[C@]12CC[C@@H]3c4ccc(O)cc4CC[C@H]3[C@@H]1C[C@@H](O[C@@H]1O[C@H](C(=O)O)[C@@H](O)[C@H](O)[C@H]1O)[C@@H]2O | -6.33% | inactive | inactive |  |  | 
10 | C=C(C(=O)O)C1CC(O)C2(C)CCCC(=C)C2C1 (centres undefined) | 3.82% | inactive | inactive |  |  | 
11 | C=CC(C)(C)c1[nH]c2cc3c(cc2c1CC1NC(=O)C2CCCN2C1=O)C=CC(C)(C)O3 (centres undefined) | -13% | inactive | inactive |  |  | 
12 | COc1ccc(/C=C/C(=O)O[C@@H]2[C@@H](O)[C@@H](O)[C@H](O[C@H]3[C@@H]4C=CO[C@@H](O[C@@H]5O[C@H](CO)[C@@H](O)[C@H](O)[C@H]5O)[C@@H]4[C@@]4(CO)O[C@@H]34)O[C@H]2C)cc1 | -16% | inactive | inactive |  |  | 
13 | O=C(c1ccccc1)c1c(O)cc(O)cc1O[C@@H]1O[C@H](CO)[C@@H](O)[C@H](O)[C@H]1O | -13% | inactive | inactive |  |  | 
14 | Cc1occc(=O)c1O[C@@H]1O[C@H](COC(=O)CC(C)(O)CC(=O)O)[C@@H](O)[C@H](O)[C@H]1O (some centres undefined) | -11.6% | inactive | inactive |  |  | 
15 | CCCC(CCC)C(=O)NCc1ccc2c(cnn2-c2ccccc2OC)c1 | -5.25% | inactive | inactive |  |  | 
16 | CC(=O)O[C@H]1CC2C(COC(=O)CC(C)C)=CO[C@@H](OC(=O)CC(C)C)C2[C@]12CO2 (some centres undefined) |  | inactive | inactive | 10.4 µM (active) |  | 
17 | COc1ccc(CNC(=O)c2cc(-c3cncc(C)c3)ncc2-c2nccs2)nc1OC | 0.477% | inactive | inactive |  |  | 
18 | CC(C)CC(=O)OC[C@H]1O[C@@](COC(=O)CC(C)C)(O[C@H]2O[C@H](CO)[C@@H](O)[C@H](O)[C@H]2O)[C@@H](OC(=O)CC(C)C)[C@@H]1OC(=O)CC(C)C | -0.763% | inactive | inactive |  |  | 
19 | C[C@@H]1C[C@@H](O)[C@@]2(CO)C(CO)=CCC[C@@H]2[C@@]12C[C@@H](c1ccoc1)OC2=O | 21.4% | inactive | inactive |  |  | 
20 | C/C1=C\CCC2=C[C@@H](OC2=O)c2c(C)coc2C1 | 13.4% | inactive | inactive |  |  | 
21 | Cc1ccc(C(=O)N2CCN(c3ccc([N+](=O)[O-])cc3)CC2)cc1Cl | 1.91% | inactive | inactive |  |  | 
22 | CC1OC(OC2C(CO)OC(OCC3OC(OC(=O)C45CCC(C)(C)CC4C4=CCC6C7(C)CCC(OC8OC(C(=O)O)C(O)C(OC9OC(CO)C(O)C(O)C9O)C8O)C(C)(C)C7CCC6(C)C4(C)CC5)C(O)C(O)C3O)C(O)C2O)C(O)C(O)C1O (centres undefined) | 18.3% |  |  |  | -0.0745% [at 11.2 µM] | -5.8% [at 11.2 µM]
23 | CC1CCC2(C(=O)OC3OC(CO)C(O)C(O)C3O)CCC3(C)C(=CCC4C5(C)CC(O)C(O)C(C)(C(=O)O)C5CCC43C)C2C1(C)O (centres undefined) | -18.3% | inactive | inactive |  |  | 
